Results on 20 molecules are retold here after PubChem BioAssay (EPA / NIEHS).

Experiment [1] has as its target human Neurotensin Receptor (NTS), NTSR1 (gene 4923) (UniProt P30989). In words: NVS_GPCR_hNTS: NovaScreen (NVS) G Protein-Coupled Receptor Assay for human Neurotensin Receptor (NTS) (AID 2283279). The essentials:
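Compounds competed with a radiolabelled ligand for binding to CHO-derived human neurotensin receptor; bound signal counted after filtration, 1 h. Screened first at a single concentration of 25 uM in duplicate, then concentration series to 50 uM maximum for actives.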

The target in experiment [2] is human Opioid Receptor Delta 1 (Opiate D1), OPRD1 (gene 4985) (UniProt P41143). In words: NVS_GPCR_hOpiate_D1: NovaScreen (NVS) G Protein-Coupled Receptor Assay for human Opioid Receptor Delta 1 (Opiate D1) (AID 2283280). In a few lines:
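Membrane preparations from CHO cells bearing the human receptor were incubated 1 h with test chemical, and bound radioligand was counted after filtration. Actives from 25 uM duplicate screening were retested in concentration-response.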

The target of experiment [3] is human Neurokinin, NK2 Receptor, TACR2 (gene 6865) (UniProt P21452). Kind of experiment: NVS_GPCR_hNK2: NovaScreen (NVS) G Protein-Coupled Receptor Assay for human Neurokinin, NK2 Receptor (AID 2283278).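 Further: actives reduce bound radioligand signal relative to DMSO baseline.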 In a few lines:
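CHO-derived membrane protein, radioligand displacement, filter scintillation read at 4 h post-dose. Single-point 25 uM in duplicate, then concentration series for actives; DMSO as negative control.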

The target of experiment [4] is human Purinergic Receptor P2Y, P2RY1 (gene 5028) (UniProt P47900). Kind of experiment: NVS_GPCR_hPY2: NovaScreen (NVS) G Protein-Coupled Receptor Assay for human Purinergic Receptor P2Y (AID 2283281). The essentials: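 Filtration scintillation readout of radioligand displacement on U937 extract, measured 1 h post-dosing. Single 25 uM duplicate screen, then singleton concentration series to 50 uM for chemicals passing threshold; DMSO as baseline.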

In experiment [5] the test system is 5-hydroxytryptamine receptor 2C (pig). Kind of experiment: NVS_GPCR_p5HT2C: NovaScreen (NVS) G Protein-Coupled Receptor Assay for pig Serotonin, 5-Hydroxytryptamine Receptor 2C (5HT2C) (AID 2283288). The essentials: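 Radioligand displacement on membranes from pig choroid plexus, detected by filter scintillation counting after 1 h. Tested first at a single 25 uM in duplicate, then in concentration-response for actives; DMSO served as baseline.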

Experiment [6] deals with human Neuropeptide Receptor Y1 (NPY1), NPY1R (gene 4886) (UniProt P25929). Kind of experiment: NVS_GPCR_hNPY1: NovaScreen (NVS) G Protein-Coupled Receptor Assay for human Neuropeptide Receptor Y1 (NPY1) (AID 2283276). The essentials:
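Displacement of specific radioligand from NPY1 receptor of SK-N-MC origin, read by filtration and scintillation after 1 h. Compounds first tested at 25 uM in duplicate, then actives in concentration series; signal loss relative to DMSO.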

Experiment [7] concerns the target Neuropeptide Y receptor type 2 (Homo sapiens) (UniProt P49146). In words: NVS_GPCR_hNPY2: NovaScreen (NVS) G Protein-Coupled Receptor Assay for human Neuropeptide Receptor Y2 (NPY2) (AID 2283277). In a few lines: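 Chemicals were first tested in duplicate at 25 uM, then actives in singleton concentration series to 50 uM. Tracer binding to SK-N-MC-derived protein measured cell-free after 1 h via filter scintillation; signal loss relative to DMSO.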

Experiment [8] concerns the target human Thromboxane A2 Receptor (TXA2), TBXA2R (gene 6915) (UniProt P21731). Kind of experiment: NVS_GPCR_hTXA2: NovaScreen (NVS) G Protein-Coupled Receptor Assay for human Thromboxane A2 Receptor (TXA2) (AID 2283282).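 Further: actives reduce bound radioligand signal relative to DMSO baseline.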 In a few lines:
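Cell-free radioligand binding on membrane protein from human platelets; radioligand displacement read by filter-based scintillation counting after 1 h. Primary screen in duplicate at 25 uM, actives then run in concentration series; loss of signal versus DMSO.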

In experiment [9] the target is rat Serotonin, 5-Hydroxytryptamine Receptor 1 (5HT1), Non-Selective Binding, Htr1a (gene 24473) (UniProt P19327). Kind of experiment: NVS_GPCR_r5HT1_NonSelective: NovaScreen (NVS) G Protein-Coupled Receptor Assay for rat Serotonin, 5-Hydroxytryptamine Receptor 1 (5HT1), Non-Selective Binding (AID 2283286). The essentials:
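Binding of a radioligand to rat cortex membranes is read by filtration and scintillation counting after 1 h. Compounds were screened at 25 uM in duplicate. Actives were then titrated to a top of 50 uM. DMSO is the baseline.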

The target of experiment [10] is Muscarinic acetylcholine receptor M5 (Homo sapiens) (UniProt P08912). In words: NVS_GPCR_hM5: NovaScreen (NVS) G Protein-Coupled Receptor Assay for human Muscarinic, M5 Receptor (AID 2283275). The essentials:
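Chemicals passing a primary duplicate screen at 25 uM were run as singleton concentration series, maximum 50 uM. Displacement of a specific radioligand from CHO-extracted receptor was read by filter scintillation after 1 h, relative to DMSO.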

The target in experiment [11] is Muscarinic acetylcholine receptor M2 (Homo sapiens) (UniProt P08172). Kind of experiment: NVS_GPCR_hM2: NovaScreen (NVS) G Protein-Coupled Receptor Assay for human Muscarinic, M2 Receptor (AID 2283273). In a few lines: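 CHO-expressed human M2 receptor preparation, competitive displacement of a radioligand read by filter-based scintillation counting after 1 h. Single 25 uM duplicate screen, then concentration-response follow-up of actives; DMSO baseline.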

For experiment [12], the target named is human Muscarinic, M4 Receptor, CHRM4 (gene 1132) (UniProt P08173). In words: NVS_GPCR_hM4: NovaScreen (NVS) G Protein-Coupled Receptor Assay for human Muscarinic, M4 Receptor (AID 2283274). The essentials: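 Filter-based scintillation counting of radioligand bound to CHO-expressed human M4 preparations after 1 h; loss of signal fitted versus DMSO. Initial duplicate testing at 25 uM, concentration-response follow-up for actives.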

Experiment [13] deals with rat Adrenergic, Alpha 1, Non-selective Receptor (Adra1), Adra1a (gene 29412) (UniProt P43140). Kind of experiment: NVS_GPCR_rAdra1_NonSelective: NovaScreen (NVS) G Protein-Coupled Receptor Assay for rat Adrenergic, Alpha 1, Non-selective Receptor (Adra1) (AID 2283289). The essentials:
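Chemicals first screened in duplicate at 25 uM, then actives tested in concentration series up to 50 uM. Binding measured as displacement of radioligand from rat forebrain membrane receptors, 1 h, filtration with scintillation readout; DMSO baseline.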

In experiment [14] the target is guinea pig Bradykinin Receptor B2 (BK2), BDKRB2 (gene 100135486) (UniProt O70526). Kind of experiment: NVS_GPCR_gBK2: NovaScreen (NVS) G Protein-Coupled Receptor Assay for guinea pig Bradykinin Receptor B2 (BK2) (AID 2283292). In a few lines:
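Guinea pig ileum membrane preparation incubated 1 h with radioligand and test chemical; bound counts measured after filtration. Primary duplicate screening at 25 uM, then singleton concentration series with a 50 uM top dose; DMSO as baseline.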

Experiment [15] has as its target mouse Cholecystokinin, CCK1 Receptor (CCKA), Cckar (gene 12425) (UniProt O08786). In words: NVS_GPCR_mCCKAPeripheral: NovaScreen (NVS) G Protein-Coupled Receptor Assay for mouse Cholecystokinin, CCK1 Receptor (CCKA) (AID 2283285). The essentials:
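Chemicals were first screened in duplicate at 25 uM, with those meeting threshold (e.g., 30% inhibition) retested in singleton concentration series to 50 uM maximum. Binding of radioligand to mouse pancreatic membranes was read after 2 h by filtration and scintillation counting.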

Experiment [16] has as its target human Vasopressin 1A Receptor (V1A), AVPR1A (gene 552) (UniProt P37288). Kind of experiment: NVS_GPCR_hV1A: NovaScreen (NVS) G Protein-Coupled Receptor Assay for human Vasopressin 1A Receptor (V1A) (AID 2283284). In a few lines: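 Single-concentration duplicate screen at 25 uM, with concentration-response follow-up (top 50 uM) for actives. The assay measured displacement of a radioligand from human platelet-derived receptor after 1.5 h, detected by filtration and scintillation counting.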

Experiment [17] has as its target Muscarinic acetylcholine receptor M3 (Homo sapiens) (UniProt P20309). Kind of experiment: NVS_GPCR_hM3: NovaScreen (NVS) G Protein-Coupled Receptor Assay for human Muscarinic, M3 Receptor (AID 2283272). In a few lines:
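Radioligand displacement binding on human M3 receptor in CHO-derived membranes, 1 h incubation, filter-based scintillation counting. Primary screen in duplicate at 25 uM; actives followed up in concentration series; loss of signal versus DMSO.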

Experiment [18] deals with human Leukotriene B4 Receptor 1 (LTB4-BLT1), LTB4R (gene 1241) (UniProt Q15722). In words: NVS_GPCR_hLTB4_BLT1: NovaScreen (NVS) G Protein-Coupled Receptor Assay for human Leukotriene B4 Receptor 1 (LTB4-BLT1) (AID 2283271). The essentials:
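Cell-free human neutrophil receptor preparation, 1 h exposure, radioligand binding read by filter scintillation counting. Single 25 uM duplicate screen, then concentration series topping at 50 uM; binding loss scored against DMSO baseline.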

Inconclusive results are not listed. The source made the active and inactive calls. How the source made its calls: active means hit-call score of the fitted dose curve at least 0.9, where 1 is the maximum; inconclusive means response in the unintended direction; inactive means score below 0.9.

human Thromboxane A2 Receptor (TXA2), TBXA2R (gene 6915), sequence (P21731 whole entry, looked up): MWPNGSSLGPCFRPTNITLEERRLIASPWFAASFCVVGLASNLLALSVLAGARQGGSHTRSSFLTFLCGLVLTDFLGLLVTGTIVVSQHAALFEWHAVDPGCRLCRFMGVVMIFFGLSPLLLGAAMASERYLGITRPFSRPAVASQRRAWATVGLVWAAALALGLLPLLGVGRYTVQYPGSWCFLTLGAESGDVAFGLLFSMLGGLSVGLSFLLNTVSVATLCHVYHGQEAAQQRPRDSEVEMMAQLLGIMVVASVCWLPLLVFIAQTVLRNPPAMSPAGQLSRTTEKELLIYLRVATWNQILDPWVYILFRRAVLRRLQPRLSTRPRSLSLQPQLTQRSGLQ
human Opioid Receptor Delta 1 (Opiate D1), OPRD1 (gene 4985), sequence (P41143 whole entry, looked up): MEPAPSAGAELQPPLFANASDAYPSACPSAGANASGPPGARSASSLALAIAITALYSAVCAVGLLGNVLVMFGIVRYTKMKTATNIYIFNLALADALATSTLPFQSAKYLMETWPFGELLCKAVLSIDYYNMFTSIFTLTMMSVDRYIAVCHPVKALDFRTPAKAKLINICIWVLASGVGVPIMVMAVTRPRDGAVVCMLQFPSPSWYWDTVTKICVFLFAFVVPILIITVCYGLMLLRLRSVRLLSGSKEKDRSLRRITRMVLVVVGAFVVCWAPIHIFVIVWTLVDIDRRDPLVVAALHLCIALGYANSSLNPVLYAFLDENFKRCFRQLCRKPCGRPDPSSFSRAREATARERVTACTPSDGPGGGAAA
human Muscarinic, M4 Receptor, CHRM4 (gene 1132), sequence (P08173 whole entry, looked up): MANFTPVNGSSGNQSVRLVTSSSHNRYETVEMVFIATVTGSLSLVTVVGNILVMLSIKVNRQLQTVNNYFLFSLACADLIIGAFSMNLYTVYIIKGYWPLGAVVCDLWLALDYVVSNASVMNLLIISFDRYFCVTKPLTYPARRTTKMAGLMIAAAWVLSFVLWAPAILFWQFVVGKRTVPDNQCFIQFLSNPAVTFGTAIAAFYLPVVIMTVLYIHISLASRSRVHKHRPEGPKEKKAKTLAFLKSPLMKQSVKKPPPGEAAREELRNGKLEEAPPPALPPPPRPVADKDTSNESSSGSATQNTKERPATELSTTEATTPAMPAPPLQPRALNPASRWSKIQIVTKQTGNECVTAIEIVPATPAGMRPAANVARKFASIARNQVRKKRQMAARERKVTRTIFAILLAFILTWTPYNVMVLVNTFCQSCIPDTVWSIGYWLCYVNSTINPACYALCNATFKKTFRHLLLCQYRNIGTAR
human Neurokinin, NK2 Receptor, TACR2 (gene 6865), sequence (P21452 whole entry, looked up): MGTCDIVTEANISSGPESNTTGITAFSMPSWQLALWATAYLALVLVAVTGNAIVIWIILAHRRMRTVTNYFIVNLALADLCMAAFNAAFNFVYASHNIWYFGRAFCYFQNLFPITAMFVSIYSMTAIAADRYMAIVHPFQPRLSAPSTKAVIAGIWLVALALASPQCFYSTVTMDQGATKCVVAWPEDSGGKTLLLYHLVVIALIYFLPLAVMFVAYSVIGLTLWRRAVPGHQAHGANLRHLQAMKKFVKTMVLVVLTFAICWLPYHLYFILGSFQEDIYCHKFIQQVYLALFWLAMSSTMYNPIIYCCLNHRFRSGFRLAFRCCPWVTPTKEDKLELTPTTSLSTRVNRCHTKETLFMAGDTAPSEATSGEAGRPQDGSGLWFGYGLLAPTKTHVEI
Muscarinic acetylcholine receptor M5 (Homo sapiens), sequence (P08912 whole entry, looked up): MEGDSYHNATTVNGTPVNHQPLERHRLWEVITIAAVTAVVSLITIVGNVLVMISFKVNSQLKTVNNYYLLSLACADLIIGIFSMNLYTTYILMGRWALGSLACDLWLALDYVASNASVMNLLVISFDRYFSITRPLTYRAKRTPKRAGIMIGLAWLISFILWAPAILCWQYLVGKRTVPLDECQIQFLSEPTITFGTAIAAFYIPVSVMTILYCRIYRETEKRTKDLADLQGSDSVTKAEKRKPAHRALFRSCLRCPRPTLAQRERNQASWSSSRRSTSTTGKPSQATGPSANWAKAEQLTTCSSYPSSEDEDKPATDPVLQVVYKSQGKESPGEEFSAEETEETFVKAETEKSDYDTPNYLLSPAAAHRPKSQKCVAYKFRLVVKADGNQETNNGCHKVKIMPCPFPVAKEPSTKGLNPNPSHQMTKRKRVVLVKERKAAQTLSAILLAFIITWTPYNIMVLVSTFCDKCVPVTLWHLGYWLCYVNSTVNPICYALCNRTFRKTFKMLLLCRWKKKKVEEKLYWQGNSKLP
Muscarinic acetylcholine receptor M2 (Homo sapiens), sequence (P08172 whole entry, looked up): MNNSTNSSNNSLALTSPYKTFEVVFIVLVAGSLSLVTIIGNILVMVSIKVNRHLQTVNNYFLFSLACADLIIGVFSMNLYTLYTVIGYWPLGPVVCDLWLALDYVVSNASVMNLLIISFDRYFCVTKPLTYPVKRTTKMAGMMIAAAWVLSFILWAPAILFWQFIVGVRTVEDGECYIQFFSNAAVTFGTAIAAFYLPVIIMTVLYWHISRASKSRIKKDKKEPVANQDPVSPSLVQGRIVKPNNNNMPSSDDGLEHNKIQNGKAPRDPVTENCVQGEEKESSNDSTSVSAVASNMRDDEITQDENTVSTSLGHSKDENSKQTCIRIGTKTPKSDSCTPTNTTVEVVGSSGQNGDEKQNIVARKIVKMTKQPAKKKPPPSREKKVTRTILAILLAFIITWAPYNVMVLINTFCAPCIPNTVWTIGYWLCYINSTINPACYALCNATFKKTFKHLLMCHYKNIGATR
rat Adrenergic, Alpha 1, Non-selective Receptor (Adra1), Adra1a (gene 29412), sequence (P43140 whole entry, looked up): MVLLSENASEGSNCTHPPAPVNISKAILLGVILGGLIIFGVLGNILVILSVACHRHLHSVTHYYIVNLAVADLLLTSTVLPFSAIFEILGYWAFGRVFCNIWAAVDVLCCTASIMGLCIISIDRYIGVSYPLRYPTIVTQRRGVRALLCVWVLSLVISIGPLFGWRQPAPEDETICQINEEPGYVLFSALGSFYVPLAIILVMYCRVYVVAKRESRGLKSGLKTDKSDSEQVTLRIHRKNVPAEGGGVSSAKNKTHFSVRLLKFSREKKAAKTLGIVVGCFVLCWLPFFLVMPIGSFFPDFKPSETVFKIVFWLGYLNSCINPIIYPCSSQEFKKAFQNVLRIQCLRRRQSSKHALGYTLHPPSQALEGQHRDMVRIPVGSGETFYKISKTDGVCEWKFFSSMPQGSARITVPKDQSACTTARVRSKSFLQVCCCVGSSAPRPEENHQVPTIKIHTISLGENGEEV
Muscarinic acetylcholine receptor M3 (Homo sapiens), sequence (P20309 whole entry, looked up): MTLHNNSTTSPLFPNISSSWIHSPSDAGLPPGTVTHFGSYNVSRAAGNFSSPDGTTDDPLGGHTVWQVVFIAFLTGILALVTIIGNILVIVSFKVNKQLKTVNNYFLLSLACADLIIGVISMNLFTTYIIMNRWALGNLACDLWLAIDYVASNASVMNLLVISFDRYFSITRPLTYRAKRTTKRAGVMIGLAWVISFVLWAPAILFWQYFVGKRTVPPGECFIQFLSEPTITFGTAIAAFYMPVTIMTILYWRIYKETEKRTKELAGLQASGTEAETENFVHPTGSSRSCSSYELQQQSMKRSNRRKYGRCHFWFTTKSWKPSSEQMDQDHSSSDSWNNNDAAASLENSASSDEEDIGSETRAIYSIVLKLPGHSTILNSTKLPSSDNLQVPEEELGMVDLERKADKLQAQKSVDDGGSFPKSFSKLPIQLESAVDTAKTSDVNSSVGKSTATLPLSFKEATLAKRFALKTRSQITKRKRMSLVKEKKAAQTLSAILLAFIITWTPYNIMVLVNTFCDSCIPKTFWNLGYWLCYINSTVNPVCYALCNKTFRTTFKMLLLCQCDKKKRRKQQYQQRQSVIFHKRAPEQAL
guinea pig Bradykinin Receptor B2 (BK2), BDKRB2 (gene 100135486), sequence (O70526 whole entry, looked up): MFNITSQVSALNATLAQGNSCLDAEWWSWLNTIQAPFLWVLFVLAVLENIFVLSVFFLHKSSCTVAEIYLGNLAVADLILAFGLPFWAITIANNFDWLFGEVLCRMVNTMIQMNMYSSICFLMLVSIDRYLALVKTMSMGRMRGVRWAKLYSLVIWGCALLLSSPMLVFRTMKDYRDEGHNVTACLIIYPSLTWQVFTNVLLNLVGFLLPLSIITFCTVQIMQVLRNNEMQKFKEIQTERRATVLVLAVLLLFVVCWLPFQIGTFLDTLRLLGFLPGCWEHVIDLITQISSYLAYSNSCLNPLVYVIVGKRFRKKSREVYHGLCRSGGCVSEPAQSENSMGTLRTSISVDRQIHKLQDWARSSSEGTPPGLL
mouse Cholecystokinin, CCK1 Receptor (CCKA), Cckar (gene 12425), sequence (O08786 whole entry, looked up): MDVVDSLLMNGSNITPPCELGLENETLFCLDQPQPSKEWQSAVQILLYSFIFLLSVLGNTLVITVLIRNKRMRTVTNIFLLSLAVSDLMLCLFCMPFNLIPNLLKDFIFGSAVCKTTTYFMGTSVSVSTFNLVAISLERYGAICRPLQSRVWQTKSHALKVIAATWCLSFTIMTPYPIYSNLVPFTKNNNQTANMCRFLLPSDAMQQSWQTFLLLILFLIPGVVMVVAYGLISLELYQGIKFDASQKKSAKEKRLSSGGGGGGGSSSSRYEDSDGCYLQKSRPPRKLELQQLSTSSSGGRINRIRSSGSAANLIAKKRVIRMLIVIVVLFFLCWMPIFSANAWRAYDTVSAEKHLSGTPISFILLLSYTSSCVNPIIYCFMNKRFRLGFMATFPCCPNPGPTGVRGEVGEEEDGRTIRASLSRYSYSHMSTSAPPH
human Neuropeptide Receptor Y1 (NPY1), NPY1R (gene 4886), sequence (P25929 whole entry, looked up): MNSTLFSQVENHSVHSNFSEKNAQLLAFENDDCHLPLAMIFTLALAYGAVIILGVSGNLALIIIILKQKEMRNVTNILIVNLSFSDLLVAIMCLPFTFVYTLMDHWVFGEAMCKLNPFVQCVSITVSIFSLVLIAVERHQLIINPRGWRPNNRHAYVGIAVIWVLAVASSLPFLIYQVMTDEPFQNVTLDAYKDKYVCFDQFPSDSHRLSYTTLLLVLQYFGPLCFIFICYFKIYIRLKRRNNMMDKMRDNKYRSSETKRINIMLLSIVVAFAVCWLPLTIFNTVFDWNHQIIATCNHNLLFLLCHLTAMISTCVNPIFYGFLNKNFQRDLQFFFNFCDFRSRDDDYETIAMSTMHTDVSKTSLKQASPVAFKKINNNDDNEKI

Usually AC50 stands for the concentration at which the activity in the assay is half-maximal. `CC(C)(C)CC(C)(C)c1ccc(O)c(-n2nc3ccccc3n2)c1`: the AC50 in experiment [1] is 19.4 µM (active).
Take `CCc1nn(C2CCCCC2)c2cc(C3(C#N)CCC(C(=O)O)CC3)ccc12` (centres undefined): the molecule was called inactive in [2].
On to `C#C[C@]1(O)CC[C@H]2[C@@H]3CCC4=CC(=O)CC[C@@H]4[C@H]3CC[C@@]21C`, for which the result in [3] and in experiment [4] was inactive.
`Cc1cc(CCN2CCN(c3nsc4ccccc34)CC2)cc2c1NC(=O)CC2(C)C`: the concentration at half-maximal activity (AC50) was 5.07 µM (active) in [3] and 0.00247 µM (active) in experiment [5].
On to `Oc1cccc(O)c1`, for which, in experiment [6], the molecule was called inactive.
Turning to `CCCCC(CC)COC(=O)CCCCC(=O)OCC(CC)CCCC` (centres undefined), in experiment [7], the call was inactive. Moreover, the AC50 in experiment [8] was 13.8 µM (active).
As for `CN1CCN(c2ccccc2/C=C2\SCCN(c3ccc(Cl)c(Cl)c3)C2=O)CC1`, the figures for the AC50 in [3], in experiment [9] and in experiment [5] were 6.97 µM (active), 0.626 µM (active) and 0.748 µM (active), respectively.
Turning to `O=C(OCCOCCOC(=O)c1ccccc1)c1ccccc1`, the result in experiment [10] and in [3] was inactive.
For `CC(=O)NC1(c2cccc(F)c2)CCN(CC[C@@]2(c3ccc(Cl)c(Cl)c3)CN(c3ccccc3)C(=O)CO2)CC1`, the AC50 is 8.68 µM (active) in experiment [11]; 13.9 µM (active) in experiment [12]; 10.6 µM (active) in [10]; 0.00268 µM (active) in [3]; 3.53 µM (active) in [5]; 11.8 µM (active) in experiment [13]. The molecule was classed as inactive in experiment [2].
On to `CC[C@H](c1ccc(O)cc1)[C@@H](CC)c1ccc(O)cc1`, for which, in experiment [2], the AC50 was 8.04 µM (active).
`Nc1cccc2c(N)cccc12`: the call in experiment [3] and in experiment [8] was inactive.
In the case of `Cc1oc(-c2ccccc2)nc1CCOc1ccc(C[C@H](Nc2ccccc2C(=O)c2ccccc2)C(=O)O)cc1`, the molecule was called inactive in experiment [10], in experiment [3] and in experiment [14]. For the same molecule, the values for the concentration at half-maximal activity (AC50) in experiment [2] and in experiment [8] were 12.8 µM (active) and 3.52 µM (active), respectively.
As for `ClC1=C(Cl)C(Cl)(Cl)C(Cl)=C1Cl`, the molecule was called inactive in experiment [15].
Take `CN1CCC[C@H]1c1cccnc1`: the molecule was classed as inactive in [12] and in [10].
As for `CCCCCCCCC(=O)O`, in experiment [16], the AC50 was 5.76 µM (active). Also, the call in experiment [13] and in experiment [14] was inactive.
With `CCCOC(=O)c1ccc(O)cc1`, the molecule was called inactive in experiment [5].
Consider `CCN(CC)CCNc1ccc(CNC=O)c2sc3ccc(OC)cc3c(=O)c12`, for which the half-maximal activity concentration (AC50) in experiment [17] is 8.94 µM (active); in experiment [11], 11.7 µM (active); in experiment [12], 8.13 µM (active); in experiment [10], 7.21 µM (active); in experiment [5], 13.5 µM (active); in [13], 20.1 µM (active). Further, the call in experiment [2] was inactive.
On to `O=C(O)Cc1cc(I)c(Oc2cc(I)c(O)c(I)c2)c(I)c1`, for which the call in [15] and in experiment [13] was inactive.
As to `CCCCCCCC(=O)O`, the molecule was called inactive in experiment [17] and in [11]. For the same molecule, the half-maximal activity concentration (AC50) in experiment [12] is 6.66 µM (active).
In the case of `O=c1c(-c2ccc(O)cc2)coc2cc(O)ccc12`, in experiment [18], the result was inactive.
